The results in this text go back to PubChem BioAssay (EPA / NIEHS).

Records with an inconclusive call do not appear. The source made the active and inactive calls. Rule for the calls: active = hit-call score of the fitted dose curve at least 0.9, where 1 is the maximum; inconclusive = response in the unintended direction; inactive = score below 0.9.

Broadly, the AC50 is the midpoint of the concentration-response curve, whichever way the signal moves.

Glycogen synthase kinase-3 beta (Homo sapiens), sequence (P49841 whole entry, looked up): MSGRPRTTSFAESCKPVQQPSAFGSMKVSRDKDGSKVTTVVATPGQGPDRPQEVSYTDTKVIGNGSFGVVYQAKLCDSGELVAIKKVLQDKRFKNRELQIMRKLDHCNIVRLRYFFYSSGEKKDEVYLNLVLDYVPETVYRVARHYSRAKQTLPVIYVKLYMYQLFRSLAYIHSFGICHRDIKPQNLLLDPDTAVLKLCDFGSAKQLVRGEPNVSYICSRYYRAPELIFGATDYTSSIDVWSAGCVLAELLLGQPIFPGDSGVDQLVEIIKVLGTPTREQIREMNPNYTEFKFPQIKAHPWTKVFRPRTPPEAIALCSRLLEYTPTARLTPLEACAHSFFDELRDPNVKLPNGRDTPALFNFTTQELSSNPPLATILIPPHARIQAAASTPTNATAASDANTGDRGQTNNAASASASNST
human Matrix Metalloproteinase-7 (MMP7), MMP7 (gene 4316), sequence (P09237 whole entry, looked up): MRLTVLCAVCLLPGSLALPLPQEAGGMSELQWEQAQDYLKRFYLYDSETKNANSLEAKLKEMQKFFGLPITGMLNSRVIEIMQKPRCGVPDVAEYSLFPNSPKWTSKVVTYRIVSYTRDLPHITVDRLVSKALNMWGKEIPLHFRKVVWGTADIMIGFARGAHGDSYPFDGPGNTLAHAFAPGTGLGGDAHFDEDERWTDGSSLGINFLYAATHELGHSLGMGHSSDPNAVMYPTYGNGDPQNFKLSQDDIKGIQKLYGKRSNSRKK
human Insulin Receptor (InsR), INSR (gene 3643), sequence (P06213 whole entry, looked up): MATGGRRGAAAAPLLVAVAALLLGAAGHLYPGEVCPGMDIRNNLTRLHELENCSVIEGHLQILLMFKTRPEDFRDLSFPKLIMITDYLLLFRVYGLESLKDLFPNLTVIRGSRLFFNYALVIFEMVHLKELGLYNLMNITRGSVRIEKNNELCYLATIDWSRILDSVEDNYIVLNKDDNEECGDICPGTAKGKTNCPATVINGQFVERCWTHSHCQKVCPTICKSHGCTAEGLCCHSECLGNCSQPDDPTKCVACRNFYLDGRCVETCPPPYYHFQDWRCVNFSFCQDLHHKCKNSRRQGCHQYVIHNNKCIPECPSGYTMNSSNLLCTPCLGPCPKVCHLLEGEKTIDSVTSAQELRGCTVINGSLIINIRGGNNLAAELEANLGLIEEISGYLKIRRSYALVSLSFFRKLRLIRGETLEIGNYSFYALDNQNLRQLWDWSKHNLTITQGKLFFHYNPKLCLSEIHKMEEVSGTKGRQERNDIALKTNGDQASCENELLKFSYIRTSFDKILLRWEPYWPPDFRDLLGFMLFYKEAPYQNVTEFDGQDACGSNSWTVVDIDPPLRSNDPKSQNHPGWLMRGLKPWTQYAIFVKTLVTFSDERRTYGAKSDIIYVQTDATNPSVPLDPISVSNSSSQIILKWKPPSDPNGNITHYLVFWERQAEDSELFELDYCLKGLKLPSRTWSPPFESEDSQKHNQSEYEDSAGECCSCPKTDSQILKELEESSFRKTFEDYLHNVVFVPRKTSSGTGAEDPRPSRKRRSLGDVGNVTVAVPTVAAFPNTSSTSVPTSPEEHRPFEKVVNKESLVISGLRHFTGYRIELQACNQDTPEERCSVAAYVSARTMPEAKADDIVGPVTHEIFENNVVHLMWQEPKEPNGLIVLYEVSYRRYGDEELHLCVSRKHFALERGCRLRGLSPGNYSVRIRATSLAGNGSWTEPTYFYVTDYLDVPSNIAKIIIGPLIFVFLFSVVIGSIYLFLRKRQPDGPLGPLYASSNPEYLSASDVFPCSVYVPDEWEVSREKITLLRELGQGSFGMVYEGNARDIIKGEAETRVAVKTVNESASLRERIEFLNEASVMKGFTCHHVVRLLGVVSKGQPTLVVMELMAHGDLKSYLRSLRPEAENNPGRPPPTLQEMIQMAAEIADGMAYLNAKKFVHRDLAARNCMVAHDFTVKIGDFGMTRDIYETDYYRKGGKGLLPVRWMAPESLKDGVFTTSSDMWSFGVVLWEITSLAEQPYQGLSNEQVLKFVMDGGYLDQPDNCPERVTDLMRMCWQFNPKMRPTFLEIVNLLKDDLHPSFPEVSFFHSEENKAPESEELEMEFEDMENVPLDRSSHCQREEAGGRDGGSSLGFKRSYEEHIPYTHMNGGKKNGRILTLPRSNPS

The first assay concerns the target Glycogen synthase kinase-3 beta (Homo sapiens) (UniProt P49841). Kind of assay: NVS_ENZ_hGSK3b: NovaScreen (NVS) Enzymatic Assay for human Glycogen Synthase Kinase-3 beta (GSK3b) (AID 2283165). Put shortly:
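Recombinant enzyme with specific fluorescent substrate, 1 h, product separated by electrophoretic mobility shift. Primary duplicate screen at 25 uM; actives (e.g. 30% inhibition) followed in singleton concentration-response to 50 uM. Signal loss fitted versus DMSO.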
Take `CC(C)=CCCC(C)=CC=O`: the compound was classed as inactive. Take `O=C1OC(=O)C2C3C=CC(C3)C12` (stereo not drawn): the call was inactive. The same measure, in the same setting: the value for `Cc1ccc(S(=O)(=O)O)cc1C` was “inactive”. For the compound `CC[C@H](C)C(=O)O[C@H]1C[C@@H](C)C=C2C=C[C@H](C)[C@H](CC[C@@H]3C[C@@H](O)CC(=O)O3)[C@H]21`, the call was inactive. With `O=P(OC(CCl)CCl)(OC(CCl)CCl)OC(CCl)CCl`, the compound was called inactive. The same measure, in the same setting: next, `CC(C)=CCC/C(C)=C/CO`: “inactive”; `CCCC(=O)OCC`: “inactive”. The same measure, in the same setting: next, `Clc1nc(Cl)c(Cl)c(Cl)c1Cl`: “inactive”; `CN(C)c1ccc(Cc2ccc(N(C)C)cc2)cc1`: “inactive”; `CC1(C)C(=O)N(Br)C(=O)N1Br`: “inactive”. The same measure, in the same setting: next, `CCCCCCCCO`: “inactive”.

On to `CC(C)=CCCC(C)CCO` (stereo not drawn), for which the compound was classed as inactive. Still for that read-out and setting: the value for `CC1=CC(=O)CC(C)(C)C1` was “inactive”.

The target of a further assay is human Insulin Receptor (InsR), INSR (gene 3643) (UniProt P06213). Kind of assay: NVS_ENZ_hInsR: NovaScreen (NVS) Enzymatic Assay for human Insulin Receptor (InsR) (AID 2283168). Summed up:
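Fluorescent substrate phosphorylation by recombinant kinase, product resolved by electrophoretic mobility shift, read 1 h after dosing. Screened in duplicate at 25 uM; hits (e.g., 30% inhibition) run in concentration-response to 50 uM; DMSO as baseline.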
For the compound `Clc1nc(Cl)c(Cl)c(Cl)c1Cl`, the compound was called inactive. The same measure, in the same setting: the value for `CC[C@H]1OC(=O)[C@H](C)[C@@H](O[C@H]2C[C@@](C)(OC)[C@@H](O)[C@H](C)O2)[C@H](C)[C@@H](O[C@@H]2O[C@H](C)C[C@H](N(C)C)[C@H]2O)[C@](C)(O)C[C@@H](C)C(=O)[C@H](C)[C@@H](O)[C@]1(C)O` was “inactive”; that for `COCCOCCOCCOC` was “inactive”.

In another assay the target is human LYN Proto-Oncogene, Src family Tyrosine Kinase (LynA), LYN (gene 4067) (UniProt P07948). Kind of assay: NVS_ENZ_hLynA: NovaScreen (NVS) Enzymatic Assay for human LYN Proto-Oncogene, Src family Tyrosine Kinase (LynA) (AID 2283173). Summed up: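 Recombinant kinase with fluorescent substrate; product separated from substrate by electrophoretic mobility shift and read 1 h after dosing. Duplicate screen at 25 uM, then concentration-response up to 50 uM; activity scored as signal loss against DMSO.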
human LYN Proto-Oncogene, Src family Tyrosine Kinase (LynA), LYN (gene 4067), sequence (P07948 whole entry, looked up): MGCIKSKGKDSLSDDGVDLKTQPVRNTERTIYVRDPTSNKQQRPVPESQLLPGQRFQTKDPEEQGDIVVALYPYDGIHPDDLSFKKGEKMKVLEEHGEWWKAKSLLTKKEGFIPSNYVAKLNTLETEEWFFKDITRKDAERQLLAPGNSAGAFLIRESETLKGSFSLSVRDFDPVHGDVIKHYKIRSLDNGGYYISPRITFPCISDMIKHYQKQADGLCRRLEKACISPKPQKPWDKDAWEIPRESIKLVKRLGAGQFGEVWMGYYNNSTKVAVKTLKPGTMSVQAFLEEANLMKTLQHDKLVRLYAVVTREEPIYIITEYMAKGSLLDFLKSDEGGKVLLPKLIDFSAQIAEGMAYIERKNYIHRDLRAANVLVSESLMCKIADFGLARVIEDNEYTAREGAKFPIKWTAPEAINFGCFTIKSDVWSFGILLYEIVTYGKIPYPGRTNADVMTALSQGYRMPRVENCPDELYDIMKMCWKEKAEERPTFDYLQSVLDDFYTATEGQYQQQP
On to `CC(C)CCCCCCCOC(=O)CCCCC(=O)OCCCCCCCC(C)C`, for which the result was inactive. Still for that read-out and setting: next, `NC(=O)NO`: “inactive”. On the same count and under the same terms, the value for `CC(C)c1cccc(C(C)C)c1N1C(=O)c2ccc(O)cc2C1=O` was “inactive”; that for `CC(C)CC(C)(O)C#CC(C)(O)CC(C)C` (stereo not drawn) was “inactive”.

For a further assay, the target named is Mitogen-activated protein kinase 3 (Homo sapiens) (UniProt P27361). Kind of assay: NVS_ENZ_hMAPK3: NovaScreen (NVS) Enzymatic Assay for human Mitogen-Activated Protein Kinase 3 (MAPK 3) (AID 2283177). Summed up: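 Cell-free enzymatic assay with recombinant protein and specific substrate; fluorescence and electrophoretic mobility shift read-out 1 h after dosing. Primary screen duplicate at 25 uM; actives then run in concentration-response up to 50 uM, loss of signal versus DMSO.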
Mitogen-activated protein kinase 3 (Homo sapiens), sequence (P27361 whole entry, looked up): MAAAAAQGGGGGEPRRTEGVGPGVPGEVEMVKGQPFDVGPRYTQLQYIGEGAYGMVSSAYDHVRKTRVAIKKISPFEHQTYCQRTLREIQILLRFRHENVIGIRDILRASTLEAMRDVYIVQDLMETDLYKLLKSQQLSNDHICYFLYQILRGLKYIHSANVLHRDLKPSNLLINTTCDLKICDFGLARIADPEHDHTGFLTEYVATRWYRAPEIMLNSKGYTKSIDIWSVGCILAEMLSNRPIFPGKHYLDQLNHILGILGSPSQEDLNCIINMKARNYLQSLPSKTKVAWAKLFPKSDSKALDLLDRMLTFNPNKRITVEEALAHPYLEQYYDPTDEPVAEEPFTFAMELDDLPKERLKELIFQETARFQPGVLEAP
For the compound `CC[C@H](C)C(=O)O[C@H]1C[C@@H](C)C=C2C=C[C@H](C)[C@H](CC[C@@H]3C[C@@H](O)CC(=O)O3)[C@H]21`, the result was inactive. Turning to `CC(C)c1cccc(C(C)C)c1N1C(=O)c2ccc(O)cc2C1=O`, the call was inactive. On the same count and under the same terms, the value for `O=C(NS(=O)(=O)/C=C/c1ccccc1)c1ccc(F)cc1Cl` was “inactive”.

A further assay concerns the target Collagenase 3 (Homo sapiens) (UniProt P45452). Kind of assay: NVS_ENZ_hMMP13: NovaScreen (NVS) Enzymatic Assay for human Matrix Metalloproteinase-13 (MMP13) (AID 2283182). Summed up:
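Recombinant MMP13 cleaving fluorescent substrate, cell-free, measured 1 h after dosing. Primary duplicate screen at 25 uM; actives tested in concentration-response up to 50 uM; loss of signal relative to DMSO.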
For `CC(C)CCCCCCCOC(=O)CCCCC(=O)OCCCCCCCC(C)C`, the result was inactive.

Take `CCCCCCCCCCCCCCCO`: the result was inactive. Regarding `CC(C)(O)c1coc(S(=O)(=O)NC(=O)Nc2c3c(cc4c2CCC4)CCC3)c1`, the AC50 was 20.6 µM (active). In the case of `COC(=O)c1c(Cl)c(Cl)c(C(=O)OC)c(Cl)c1Cl`, the compound was classed as inactive.

Take `Fc1ccccc1[C@@H](F)COC1CCC(Nc2ncnc3[nH]ncc23)CC1` (stereo partly drawn): the compound was classed as inactive.

Another assay has as its target human Matrix Metalloproteinase-7 (MMP7), MMP7 (gene 4316) (UniProt P09237). Kind of assay: NVS_ENZ_hMMP7: NovaScreen (NVS) Enzymatic Assay for human Matrix Metalloproteinase-7 (MMP7) (AID 2283183). Summed up:
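Cell-free fluorescence enzymatic assay read 1 h after compound addition, activity loss analyzed against DMSO. Primary duplicate testing at 25 uM; compounds meeting threshold rerun in singleton concentration-response up to 50 uM.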
For `CCOCCOCCOCCO`, the AC50 was 28.2 µM (active). In the case of `CC[C@H](C)C(=O)O[C@H]1C[C@@H](C)C=C2C=C[C@H](C)[C@H](CC[C@@H]3C[C@@H](O)CC(=O)O3)[C@H]21`, the outcome was inactive.

Consider `CCCCCCc1ccc(O)cc1O`, for which the compound was classed as inactive. Turning to `CC(C)c1cccc(C(C)C)c1N1C(=O)c2ccc(O)cc2C1=O`, the outcome was inactive. On the same count and under the same terms, next, `CC(C)CCO`: “inactive”.

Take `C=CC(=C)CCC=C(C)C`: the half-maximal activity concentration (AC50) is 6.56 µM (active).

In the next assay the target is human Matrix Metalloproteinase-2 (MMP2), MMP2 (gene 4313) (UniProt P08253). Kind of assay: NVS_ENZ_hMMP2: NovaScreen (NVS) Enzymatic Assay for human Matrix Metalloproteinase-2 (MMP2) (AID 2283184). Summed up: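 Cell-free recombinant MMP2 activity with a fluorescent substrate, read 1 h after dosing. Primary screen in duplicate at 25 uM; actives then run in concentration series; loss of signal fitted versus DMSO.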
human Matrix Metalloproteinase-2 (MMP2), MMP2 (gene 4313), sequence (P08253 whole entry, looked up): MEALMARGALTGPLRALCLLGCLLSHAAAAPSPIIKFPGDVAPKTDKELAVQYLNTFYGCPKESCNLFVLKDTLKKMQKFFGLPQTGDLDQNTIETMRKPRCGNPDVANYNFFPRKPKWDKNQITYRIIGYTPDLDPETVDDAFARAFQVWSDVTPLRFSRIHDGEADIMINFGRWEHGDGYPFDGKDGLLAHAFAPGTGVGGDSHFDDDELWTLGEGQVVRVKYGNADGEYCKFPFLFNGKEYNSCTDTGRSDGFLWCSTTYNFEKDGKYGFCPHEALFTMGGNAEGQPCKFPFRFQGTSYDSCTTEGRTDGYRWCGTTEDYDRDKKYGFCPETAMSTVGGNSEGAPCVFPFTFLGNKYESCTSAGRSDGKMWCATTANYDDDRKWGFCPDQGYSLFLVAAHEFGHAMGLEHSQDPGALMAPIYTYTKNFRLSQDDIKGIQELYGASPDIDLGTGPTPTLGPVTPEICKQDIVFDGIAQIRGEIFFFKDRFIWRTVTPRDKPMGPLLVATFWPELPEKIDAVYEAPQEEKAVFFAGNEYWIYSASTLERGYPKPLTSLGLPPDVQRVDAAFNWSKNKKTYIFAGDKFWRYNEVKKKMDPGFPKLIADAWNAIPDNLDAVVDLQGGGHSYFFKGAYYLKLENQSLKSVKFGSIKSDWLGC
Turning to `CC[C@H](C)C(=O)O[C@H]1C[C@@H](C)C=C2C=C[C@H](C)[C@H](CC[C@@H]3C[C@@H](O)CC(=O)O3)[C@H]21`, the outcome was inactive. Still for that read-out and setting: next, `C=CCCCCCCCCC(=O)O`: “inactive”; `CC(C)c1cccc(C(C)C)c1N1C(=O)c2ccc(O)cc2C1=O`: “inactive”.

In the case of `COC(=O)CC(=O)OC`, the AC50 is 7.18 µM (active).
